Screening data (PubChem)
An excerpt weighted towards active compounds, which were near 3% of everything screened.
SENP8 block-1: human SENP8 protease inhibitors, primary screen, biochemical, fluorescence, Nedd8 protein substrate, uHTS | Sentrin-specific protease 8 (Homo sapiens), Q96LD8 | recombinant SENP8 | 0.64% of 360,000 active | inhibition, % at 20 µM; in the data active = inhibition mostly above about 40%, no sharp cut-off; inactive = mostly below about 27%
SENP7 block: SENP7 protease inhibitors, primary screen, biochemical, luminescence, uHTS; Sentrin-specific protease 7 (Homo sapiens), Q9BQF6; recombinant SENP7, Z-RLRGG-aminoluciferin luminescence, 40 min; inhibition, % at 5 µM; 1.5% of 330,000 active;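 active = inhibition above about 50% at the single test dose, limit read from the data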;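 note: plate controls were DMSO with enzyme for no effect and no enzyme buffer wells for full effect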
Target sequence (Q9BQF6 706-1050 limits assumed): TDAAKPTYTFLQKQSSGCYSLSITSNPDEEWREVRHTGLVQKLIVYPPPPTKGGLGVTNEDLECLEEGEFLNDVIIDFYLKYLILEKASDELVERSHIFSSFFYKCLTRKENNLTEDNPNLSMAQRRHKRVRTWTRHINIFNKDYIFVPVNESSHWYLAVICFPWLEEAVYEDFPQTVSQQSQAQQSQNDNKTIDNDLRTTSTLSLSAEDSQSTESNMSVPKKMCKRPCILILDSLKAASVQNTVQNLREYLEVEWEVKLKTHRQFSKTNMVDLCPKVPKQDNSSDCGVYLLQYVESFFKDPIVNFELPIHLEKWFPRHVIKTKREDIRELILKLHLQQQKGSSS
PPC-1+TRAIL kill: compounds killing PPC-1 cancer cells with TRAIL present, primary screen, TRAIL potentiator project, ATPLite luminescence, uHTS | AID 1443, 2008 | 0.41% of 220,000 active | cell killing (% activity), % at 4 µM or 5 µM | PPC-1 cells + TRAIL, ATPLite viability luminescence;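 active = cell killing above 50% in the first pass at 4 µM, then a duplicate retest at 5 µM averaging 50% or more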;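 note: plate controls were cells with TRAIL plus DMSO for no effect and medium-only wells lacking cells for full effect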
TRAIL sens C8: viability loss with TRAIL in NB7+C8 cells, primary screen, TRAIL sensitizer project, cell-based, ATPlite luminescence. inhibition (viability loss, TRAIL sensitization), % at 10 µM. 1% of 360,000 active;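 active = compounds causing at least 50% loss of cell viability in the single-dose screen, relative to plate controls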
SENP6 inh: SENP6 protease inhibitors, primary screen, biochemical, luminescence, uHTS | Recombinant SENP6 catalytic domain, aminoluciferin luminescence | inhibition, % at 10 µM | 1.8% of 330,000 active;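 active = inhibition above about 50% at the single tested dose, limit read from the data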;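 note: plate controls were DMSO wells with enzyme for no effect and DMSO wells lacking enzyme for full effect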
SENP8 block-2: SENP8 protease inhibitors, primary screen, biochemical, luminescence; Sentrin-specific protease 8 (Homo sapiens), Q96LD8; purified SENP8, Z-RLRGG-aminoluciferin cleavage; inhibition, % at 10 µM; 1.2% of 330,000 active; AID 2540, 2010; in the data active = inhibition above about 50%
PPC1 cytotox: cytotoxicity in PPC-1 cells, confirmation, cytotoxicity control for TRAIL apoptosis potentiator project, cell-based, ATP content luminescence | shares compounds with PPC-1+TRAIL kill | PPC-1 viability, ATPlite luminescence, overnight | cytotoxicity, % at 5 µM | 50% of 1,200 active | AID 1447, 2008;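 active = reconfirmed compounds whose average cytotoxicity reaches 50% or more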;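 note: 0% = DMSO-treated cells and 100% = wells holding medium but no cells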
SENP8 conf: SENP8 protease inhibitors, retest, confirmation, biochemical, luminescence, single concentration; shares compounds with SENP7 block; Recombinant SENP8, Z-RLRGG-aminoluciferin luminescence, 60 min; inhibition, % at 12.5 µM; 40% of 6,200 active; AID 488912, 2010;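 active = mean inhibition across replicates above about 50%, limit read from the data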
SENP6 confirm: SENP6 protease inhibitors, confirmation, biochemical, luminescence, single concentration | 58% of 6,200 active | shares compounds with SENP7 block | AID 488915, 2010 | inhibition, % at 12.5 µM | recombinant SENP6, Z-RLRGG-aminoluciferin luminescence
SENP7 conf: SENP7 protease inhibitors, retest, confirmation, biochemical, luminescence, single concentration | shares compounds with SENP7 block | recombinant SENP7, Z-RLRGG-aminoluciferin luminescence, 40 min | inhibition, % at 12.5 µM | 69% of 6,200 active | AID 488917, 2010
Casp3 SENP sel: caspase-3 protease inhibitors, confirmation, selectivity assay for SENP inhibitor project, biochemical, single concentration; shares compounds with SENP7 block; purified caspase-3, Z-DEVD-aminoluciferin luminescence, 60 min; inhibition, % at 12.5 µM; 60% of 6,200 active; AID 488918, 2010;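 active = mean inhibition above about 50%, limit read from the data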;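 note: plate controls were enzyme with DMSO for no effect and wells without caspase-3 for full effect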
Target sequence (P42574 28-227 limits assumed): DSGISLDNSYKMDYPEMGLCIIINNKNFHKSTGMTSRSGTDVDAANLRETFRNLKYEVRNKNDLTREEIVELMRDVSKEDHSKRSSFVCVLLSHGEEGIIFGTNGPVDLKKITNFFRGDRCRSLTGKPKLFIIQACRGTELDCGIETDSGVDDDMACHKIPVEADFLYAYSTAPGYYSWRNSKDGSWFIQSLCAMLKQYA
SENP luc ctr: luminescence interference (SENP counter-screen); 39% of 6,200 active; inhibition, % at 12.5 µM; Pre-incubated SENP8/Z-RLRGG-aminoluciferin, luciferase luminescence interference; shares compounds with SENP7 block;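 active = mean inhibition above about 50% when retested at one dose, limit read from the data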;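 note: plate controls were DMSO wells with completed reaction for no effect and substrate without enzyme for full effect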
An asterisk follows results filed as active; . = not tested or not shown.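 Rule for the calls, unless noted: active = mean inhibition above about 50% in the one-dose retest (limit read from the data); inactive = the rest.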

SMILES | SENP8 block-1 | SENP7 block | PPC-1+TRAIL kill | TRAIL sens C8 | SENP6 inh | SENP8 block-2 | PPC1 cytotox | SENP8 conf | SENP6 confirm | SENP7 conf | Casp3 SENP sel | SENP luc ctr
Cc1ccc(-c2cc3nc(C)cc(NCc4ccco4)n3n2)cc1 | -329 | 92* | 14 | 63* | 81* | 74* | 20 | 46 | 38 | 61* | 63* | 38
Cc1cc(C(=O)COC(=O)c2cccn2C)c(C)n1Cc1ccco1 | 4 | 67* | 38 | 63* | 67* | 64* | 24 | 81* | 80* | 94* | 68* | -3
N/C(=N\OC(=O)c1ccc(Cl)cc1Cl)c1ccccc1 | 18 | 99* | 65* | 94* | 101* | 93* | 62* | 98* | 99* | 103* | 98* | 98*
O=C(NCC(=O)N1CCN(Cc2c(F)cccc2Cl)CC1)c1cccs1 | 4 | . | . | -12 | . | . | . | . | . | . | . | .
O=C(/C=C/Nc1ccc(F)cc1F)c1ccco1 | -168 | 90* | 90* | 92* | 87* | 87* | 89* | 91* | 97* | 101* | 96* | 85*
CC(C)c1cc(C(F)(F)F)nc(NNc2nc(C(C)C)cc(C(F)(F)F)n2)n1 | 17 | . | . | -11 | . | . | . | . | . | . | . | .
CCCC1(C)NC(=O)c2ccccc2O1 (centres undefined) | 5 | -9 | 3 | -10 | 3 | -7 | . | . | . | . | . | .
c1csc(-c2nnc(-c3ccc(N4CCOCC4)cc3)o2)c1 | -281 | 52* | 46 | 51* | 59* | 11 | 47 | -12 | -2 | 30 | 32 | 16
Fc1ccc(-c2nnc(NC3=NCCCCC3)o2)cc1 | 19 | 98* | 66* | 75* | 91* | 89* | 64* | 11 | 95* | 102* | 98* | 75*
COc1cccc(CNC(=O)CCC2CCCN(c3cc(C)nc(N4CCCC4)n3)C2)c1 (centres undefined) | 13 | -4 | 8 | 3 | -13 | -6 | . | . | . | . | . | .
CN(C)S(=O)(=O)c1ccc(C(=O)NCCOc2ccccc2)cc1 | 10 | 2 | -15 | -11 | -16 | 1 | -2 | . | . | . | . | .
COc1ccc(C)cc1N(CC(=O)N1CCc2ccccc2C1)S(C)(=O)=O | 9 | 2 | 12 | -4 | -5 | -4 | . | . | . | . | . | .
COc1cc(SC)ccc1C(=O)Nc1ncc(C)s1 | -170 | 94* | 73* | 80* | 96* | 89* | 76* | 90* | 91* | 100* | 89* | 35
CSc1ccccc1NC(=O)Nc1ccc(Cl)cc1 | 13 | 96* | 13 | 23 | 7 | 92* | . | 3 | 96* | 101* | 85* | 63*
Cc1sc2ncnc(NCC(O)c3ccc([N+](=O)[O-])cc3)c2c1C (centres undefined) | 18 | 6 | . | 17 | -7 | 1 | . | . | . | . | . | .
CCCCc1cc(C(=O)Cc2ccccn2)c(O)cc1O | -22 | 1 | . | -15 | -12 | 4 | . | . | . | . | . | .
COc1ccc(/C=C/C2=NN(C)C(=O)CC2)cc1 | -2 | 83* | 53* | 53* | 78* | 69* | 48 | 81* | 80* | 94* | 93* | 80*
COCCNC(=S)Nc1ccc2nsnc2c1 | -70 | 2 | 26 | 0 | -11 | -9 | . | . | . | . | . | .
COc1ccc(C(=O)O/N=C(\N)c2ccccc2)c(OC)c1 | 9 | 81* | 36 | 50 | 92* | 82* | 34 | 76* | 69* | 89* | 85* | 72*
O=c1[nH]c2cc3ccccc3cc2nc1-c1nnnn1Cc1ccccc1 | 1 | . | . | 9 | . | . | . | . | . | . | . | .
COc1cc(/C=N/N(C)C)ccc1OC(=O)c1ccco1 | 7 | 1 | 9 | 2 | -7 | -6 | . | . | . | . | . | .
O=C(NC1CCCCC1)C(c1cccnc1)N(C(=O)CCl)c1ccccc1Cl (centres undefined) | 13 | 6 | 0 | 15 | -7 | -2 | . | . | . | . | . | .
CCC(=O)Nc1ccc(NC(=O)CSc2nnc(-c3ccco3)n2CC)cc1 | 8 | -6 | . | -4 | -38 | -7 | . | . | . | . | . | .
C/C(=N/NC(=O)c1cc(C2CC2)[nH]n1)c1cccs1 | 30 | 66* | 60* | 67* | 30 | 46 | 50 | 64* | 62* | 88* | 89* | 71*
C[C@@H]1CN([C@@H](C)CO)C(=O)CCCn2nncc2CO[C@@H]1CN(C)S(=O)(=O)c1cccs1 | 10 | . | . | -2 | . | . | . | . | . | . | . | .
NC(=O)c1ccsc1NC(=O)c1ccc(N2CCCC2=O)cc1 | -286 | 89* | 77* | 80* | 90* | 87* | 74* | 92* | 91* | 100* | 94* | 12
O=C(COc1ccc(Cl)cc1Cl)Nc1ccc(Cl)cn1 | -4 | 1 | 59* | 65* | 84* | 72* | 59* | 44 | 43 | 47 | 59* | 31
C[C@@H]1CCC[C@H](C)N1Cc1nc(Cc2ccccc2Cl)no1 | 8 | 6 | 3 | 9 | 1 | -6 | . | . | . | . | . | .
O=C(/C=C/Nc1ccc(Br)cc1F)c1ccco1 | -410 | 98* | 89* | 91* | 95* | 96* | 89* | -2 | 93* | 100* | 86* | 28
CC(=Nc1ccc(C)cc1C)c1sc2ccccc2c1O | -25 | 66* | 32 | 65* | 78* | 65* | 27 | 71* | 80* | 91* | 60* | 17
